# Test results reported in PubChem BioAssay (Tox21).
# Values without a mark were called inactive. Inconclusive results are not listed. Where a call stands in place of a potency, no number is given. Active and inactive are the calls of the source. Unless noted, the call rests on the fitted dose curve; in most records, active means well fitted curve in the direction sought with a large enough effect in the repeat runs; inconclusive means weak or mixed curves; inactive means no such curve, though single readings can be large; an effect the other way counts as inactive or inconclusive.
# What was measured:
# [1] = qHTS assay to identify small molecule antagonists of the glucocorticoid receptor (GR) signaling pathway - cell viability counter screen (AID 720693); further: nearly all actives have a fitted effect of over 55% in size
# [2] = qHTS assay for identifying genotoxic compounds that show differential cytotoxicity against isogenic chicken DT40 cell lines with known DNA damage response pathways - wild type cell line (AID 743012); further: nearly all actives have a fitted effect of over 60% in size; further: potency means the concentration at half of the fitted maximal effect
# Procedure, shortened: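 First, wild type DT40 cells were plated at 300 per well and equilibrated about 0.5 h at 37 C/5% CO2. Next, compounds in DMSO were added and exposure lasted 40 h. Finally, CellTiter-Glo was added for 30 min at room temperature and luminescence recorded.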
# [3] = qHTS assay for identifying genotoxic compounds that show differential cytotoxicity against isogenic chicken DT40 cell lines with known DNA damage response pathways - Rev3 mutant cell line (AID 743014); further: nearly all actives have a fitted effect of over 55% in size; further: potency means the concentration at half of the fitted maximal effect
# [4] = qHTS assay for identifying genotoxic compounds that show differential cytotoxicity against isogenic chicken DT40 cell lines with known DNA damage response pathways - Rad54/Ku70 mutant cell line (AID 743015); further: nearly all actives have a fitted effect of over 60% in size; further: potency means the concentration at half of the fitted maximal effect
# [5] = qHTS assay to identify small molecule antagonists of the androgen receptor (AR) signaling pathway - cell viability counter screen (AID 743033; further: nearly all actives have a fitted effect of over 45% in size)
# [6] = qHTS assay to identify small molecule antagonists of the androgen receptor (AR) signaling pathway using the MDA cell line - cell viability counter screen (AID 743041; further: nearly all actives have a fitted effect of over 45% in size)
# Procedure, shortened: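 Viability counter screen run alongside the AR antagonist reporter: cells seeded 5 h before compound, R1881 added, 16 h incubation at 37C without CO2, fluorescent CellTiter-Fluor signal quantified.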
# [7] = qHTS assay to identify small molecule antagonists of the thyroid receptor (TR) signaling pathway (AID 743065); further: nearly all actives have a fitted effect of over 55% in size; further: potency means the concentration at half of the fitted maximal effect
# Procedure, shortened: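 GH3.TRE-Luc rat pituitary cells carrying two TR response elements driving luciferase were plated for 4 h, given compound plus 1 nM T3 (final), and incubated 23.5 h at 37 C. ONE-Glo luminescence measured reporter inhibition; CellTiter-Fluor fluorescence tracked cytotoxicity.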
# [8] = tested on: thyroid hormone receptor (rat, GH3 cells); experiment: qHTS assay to identify small molecule agonists of the thyroid receptor (TR) signaling pathway (AID 743066; calls by dose curve; further: potency means the concentration at half of the fitted maximal effect)
# [9] = molecular target: Estrogen receptor (Homo sapiens) (UniProt P03372); experiment: qHTS assay to identify small molecule antagonists of the estrogen receptor alpha (ER-alpha) signaling pathway (AID 743069; active means well fitted curve in the direction sought with a large enough effect in the signal ratio in the repeat runs, not every such curve was filed as active; the % refers to the signal ratio)
# Procedure, shortened: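 Estradiol-stimulated ER-alpha-UAS-bla HEK293 cells, 18 hr compound exposure at 37C. LiveBLAzer B/G substrate, 2 hr RT, fluorescence read.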
# [10] = molecular target: Estrogen receptor (Homo sapiens) (UniProt P03372); experiment: qHTS assay to identify small molecule agonists of the estrogen receptor alpha (ER-alpha) signaling pathway (AID 743075; calls by dose curve;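 further: HEK293 GripTite cells with ER-alpha and UAS-driven beta-lactamase reporter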)
# [11] = molecular target: Estrogen receptor (Homo sapiens) (UniProt P03372); experiment: qHTS assay to identify small molecule agonists of the estrogen receptor alpha (ER-alpha) signaling pathway using the BG1 cell line (AID 743079); further: nearly all actives have a fitted effect of over 20% in size
# [12] = qHTS assay to identify small molecule antagonists of the estrogen receptor alpha (ER-alpha) signaling pathway using the BG1 cell line (AID 743080; calls by dose curve;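 further: BG1 cells stimulated with 17beta-estradiol alongside compound; series mostly up to about 70 µM; nearly all actives have a fitted effect of over 25% in size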)
# Procedure, shortened: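 After 5 days in phenol-red-free 10% charcoal-stripped FBS medium, BG1-Luc-4E2 cells were seeded, left 24 h at 37 C, co-treated with compounds and 17beta-estradiol for 21.5 h, then assayed for viability and luciferase.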
# [13] = qHTS assay to identify small molecule antagonists of the estrogen receptor alpha (ER-alpha) signaling pathway using the BG1 cell line - cell viability counter screen (AID 743081);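 further: compound given together with 17beta-estradiol as the ER stimulus; series mostly up to about 70 µM; nearly all actives have a fitted effect of over 45% in size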
# [14] = molecular target: Aromatase (Homo sapiens) (UniProt P11511); experiment: qHTS assay to identify aromatase inhibitors (AID 743083); further: series mostly up to about 70 µM; nearly all actives have a fitted effect of over 55% in size
# [15] = qHTS assay to identify small molecule antagonists of the estrogen receptor alpha (ER-alpha) signaling pathway - cell viability counter screen (AID 743074; calls by dose curve;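 further: HEK293 cells carrying ER-alpha-UAS-bla reporter stimulated with 17beta-estradiol; nearly all actives have a fitted effect of over 45% in size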; further: potency means the concentration at half of the fitted maximal effect)
# [16] = qHTS assay to identify small molecule antagonists of the thyroid receptor (TR) signaling pathway - cell viability counter screen (AID 743064); further: nearly all actives have a fitted effect of over 50% in size
# Procedure, shortened: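 GH3.TRE-Luc cells, 4 h pre-plating; cpd + T3 1 nM final; 37 °C 23.5 h; CellTiter-Fluor 30 min; fluorescence read.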
# [17] = molecular target: Androgen receptor (Homo sapiens) (UniProt P10275); experiment: qHTS assay to identify small molecule antagonists of the androgen receptor (AR) signaling pathway (AID 743035; active means well fitted inhibition curve with a large enough effect in the signal ratio in the repeat runs, not every such curve was filed as active; the % refers to the signal ratio)
# Procedure, shortened: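 Beta-lactamase FRET read (2 h RT incubation with LiveBLAzer B/G) following 16 h of compound plus R1881 treatment of AR-UAS-bla HEK293 cells, which had been pre-incubated 4 h at 37C.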
# [18] = molecular target: Androgen receptor (Homo sapiens) (UniProt P10275); experiment: qHTS assay to identify small molecule agonists of the androgen receptor (AR) signaling pathway (AID 743036; active means well fitted activation curve with a large enough effect in the signal ratio in the repeat runs, with a control signal flat, not every such curve was filed as active; the % refers to the signal ratio)
# Procedure, shortened: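 AR-bla HEK293 cells, 2,000/well; 4 h preincubation 37C/5% CO2; compound (DMSO) 16 h at 37C; LiveBLAzer B/G FRET substrate 2 h RT; fluorescence intensity read-out.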
# [19] = molecular target: Androgen receptor (Homo sapiens) (UniProt P10275); experiment: qHTS assay to identify small molecule agonists of the androgen receptor (AR) signaling pathway using the MDA cell line (AID 743040; further: nearly all actives have a fitted effect of over 20% in size)
# Procedure, shortened: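 Luminescence from ONE-Glo, read after 30 min at room temperature, reflects MMTV-driven luciferase in MDA-kb2 cells (AR- and GR-responsive). Treatment lasted 16 h at 37C, 0% CO2.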
# [20] = molecular target: Androgen receptor (Homo sapiens) (UniProt P10275); experiment: qHTS assay to identify small molecule antagonists of the androgen receptor (AR) signaling pathway using the MDA cell line (AID 743042; further: nearly all actives have a fitted effect of over 55% in size)
# Procedure, shortened: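 MDA-kb2 cells (human breast carcinoma, stably carrying an MMTV-luciferase reporter responsive to AR and GR) were plated at 3,000 cells/well and preincubated 5 hr at 37C, then given compound plus R1881 agonist for 16 h. ONE-Glo luminescence was read.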
# Chain of Aromatase (Homo sapiens) (P11511 whole entry, looked up): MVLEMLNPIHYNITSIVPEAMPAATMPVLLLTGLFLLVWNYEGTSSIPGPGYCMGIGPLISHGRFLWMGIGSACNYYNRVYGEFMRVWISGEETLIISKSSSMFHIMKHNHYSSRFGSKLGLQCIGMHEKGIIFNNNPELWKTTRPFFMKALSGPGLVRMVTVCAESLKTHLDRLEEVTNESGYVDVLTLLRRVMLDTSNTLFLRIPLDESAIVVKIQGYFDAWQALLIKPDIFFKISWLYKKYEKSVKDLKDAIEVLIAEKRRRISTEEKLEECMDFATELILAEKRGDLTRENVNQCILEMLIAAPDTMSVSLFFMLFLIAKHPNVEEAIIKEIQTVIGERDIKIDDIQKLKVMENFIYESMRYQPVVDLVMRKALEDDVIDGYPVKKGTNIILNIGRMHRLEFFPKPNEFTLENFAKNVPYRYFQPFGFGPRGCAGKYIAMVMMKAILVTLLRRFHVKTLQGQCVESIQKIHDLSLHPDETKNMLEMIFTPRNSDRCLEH
# Chain of Estrogen receptor (Homo sapiens) (P03372 whole entry, looked up): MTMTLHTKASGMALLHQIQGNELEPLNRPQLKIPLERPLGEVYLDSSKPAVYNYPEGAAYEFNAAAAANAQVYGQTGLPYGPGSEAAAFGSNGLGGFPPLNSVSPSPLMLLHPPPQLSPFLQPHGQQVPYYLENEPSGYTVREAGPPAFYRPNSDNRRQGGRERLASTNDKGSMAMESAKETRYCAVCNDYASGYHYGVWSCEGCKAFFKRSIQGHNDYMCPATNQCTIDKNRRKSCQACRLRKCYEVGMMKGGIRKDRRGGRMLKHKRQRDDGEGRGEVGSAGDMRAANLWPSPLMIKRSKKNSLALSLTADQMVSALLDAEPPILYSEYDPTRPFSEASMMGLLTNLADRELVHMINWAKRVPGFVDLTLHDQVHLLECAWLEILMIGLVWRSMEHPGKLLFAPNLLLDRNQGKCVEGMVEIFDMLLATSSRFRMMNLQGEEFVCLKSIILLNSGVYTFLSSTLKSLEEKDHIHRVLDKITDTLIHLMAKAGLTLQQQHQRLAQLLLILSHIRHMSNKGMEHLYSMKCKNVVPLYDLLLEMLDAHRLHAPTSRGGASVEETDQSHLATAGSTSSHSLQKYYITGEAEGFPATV
# Chain of Androgen receptor (Homo sapiens) (P10275 whole entry, looked up): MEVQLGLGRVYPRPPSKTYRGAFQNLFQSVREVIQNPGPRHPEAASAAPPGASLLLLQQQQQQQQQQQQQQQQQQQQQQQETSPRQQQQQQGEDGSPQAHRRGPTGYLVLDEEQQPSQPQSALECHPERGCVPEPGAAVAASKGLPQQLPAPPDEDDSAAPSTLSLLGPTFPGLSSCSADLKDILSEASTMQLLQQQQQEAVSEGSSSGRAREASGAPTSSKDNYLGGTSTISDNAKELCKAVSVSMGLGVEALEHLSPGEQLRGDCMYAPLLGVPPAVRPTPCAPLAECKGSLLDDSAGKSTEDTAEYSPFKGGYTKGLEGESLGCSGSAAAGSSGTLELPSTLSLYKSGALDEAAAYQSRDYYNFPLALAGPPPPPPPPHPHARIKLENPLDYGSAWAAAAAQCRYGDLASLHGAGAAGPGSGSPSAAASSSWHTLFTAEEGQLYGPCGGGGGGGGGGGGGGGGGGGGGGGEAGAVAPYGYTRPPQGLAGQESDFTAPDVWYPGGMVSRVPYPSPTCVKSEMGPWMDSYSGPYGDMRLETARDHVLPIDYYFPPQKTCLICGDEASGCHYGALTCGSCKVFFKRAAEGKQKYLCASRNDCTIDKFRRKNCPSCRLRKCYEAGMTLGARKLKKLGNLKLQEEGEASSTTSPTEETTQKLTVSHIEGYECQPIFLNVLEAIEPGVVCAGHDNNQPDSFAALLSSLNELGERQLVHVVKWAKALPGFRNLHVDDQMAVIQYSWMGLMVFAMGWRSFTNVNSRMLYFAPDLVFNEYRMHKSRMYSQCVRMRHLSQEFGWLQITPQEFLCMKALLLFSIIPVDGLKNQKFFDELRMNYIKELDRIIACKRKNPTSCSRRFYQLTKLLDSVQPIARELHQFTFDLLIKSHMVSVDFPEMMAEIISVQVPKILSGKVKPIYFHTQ
Compound,Potency [1],Potency [2],Potency [3],Potency [4],outcome [5],outcome [6],Potency [7],Potency [8],Potency [9],Potency [10],Potency [11],outcome [12],outcome [13],outcome [14],Potency [15],Potency [16],Potency [17],outcome [18],outcome [19],outcome [20]
Cc1ccccc1C(=O)N1CC/C(=N\OS(=O)(=O)O)c2ccc(Cl)cc21,inactive,inactive,inactive,inactive,inactive,inactive,inactive,inactive,inactive,inactive,inactive,inactive,inactive,inactive,–,–,–,–,–,–
Cc1cccc(Nc2ccncc2S(=O)(=O)NC(=O)NC(C)C)c1,inactive,inactive,inactive,inactive,inactive,inactive,inactive,inactive,–,inactive,inactive,inactive,inactive,inactive,inactive,–,–,–,–,–
CC(C)COC(=O)/C=C/c1ccccc1,inactive,inactive,inactive,–,inactive,inactive,inactive,inactive,inactive,inactive,inactive,inactive,inactive,–,inactive,inactive,–,–,–,–
CCCCCCCCCCCCCCCC(=O)NCCO,inactive,inactive,inactive,inactive,inactive,inactive,inactive,inactive,–,–,–,–,inactive,inactive,inactive,–,–,–,–,–
C=C[C@@H](C)CCC=C(C)C,inactive,inactive,inactive,inactive,inactive,inactive,inactive,inactive,–,–,–,–,inactive,inactive,inactive,–,–,–,–,–
CC1=NN(c2ccc(S(=O)(=O)O)cc2)C(=O)C1N=Nc1ccccc1 (stereo unspecified),inactive,inactive,inactive,inactive,inactive,–,inactive,inactive,inactive,inactive,inactive,inactive,–,inactive,inactive,–,–,–,–,–
C[C@H](CCC(=O)NCC(=O)O)[C@H]1CC[C@H]2[C@@H]3[C@H](O)C[C@@H]4C[C@H](O)CC[C@]4(C)[C@H]3C[C@H](O)[C@]12C,inactive,inactive,inactive,inactive,inactive,inactive,inactive,74.8 µM (active),–,–,–,–,inactive,inactive,inactive,–,–,–,–,–
CCCCCCCCC(=O)OCC,inactive,inactive,inactive,inactive,inactive,–,–,inactive,inactive,inactive,inactive,inactive,inactive,inactive,inactive,–,–,–,–,–
CC1(N)CCC(C(C)(C)N)CC1 (stereo unspecified),inactive,inactive,inactive,inactive,inactive,inactive,inactive,inactive,–,–,–,–,inactive,inactive,inactive,–,–,–,–,–
SCCSCCS,inactive,inactive,inactive,inactive,inactive,inactive,inactive,inactive,–,–,–,–,inactive,inactive,inactive,–,–,–,–,–
CCCCC(C)C(=O)O (stereo unspecified),inactive,inactive,inactive,inactive,inactive,inactive,inactive,inactive,–,–,–,–,inactive,inactive,inactive,–,–,–,–,–
CN(C)CCCNCCC#N,inactive,inactive,inactive,inactive,inactive,inactive,inactive,inactive,–,–,–,–,inactive,inactive,inactive,–,–,–,–,–
Nc1cc(S(=O)(=O)O)ccc1S(=O)(=O)O,inactive,inactive,inactive,inactive,–,inactive,inactive,inactive,–,–,–,–,inactive,inactive,inactive,inactive,–,–,–,–
CN[C@@H]1[C@H](O)[C@H](NC)[C@H]2O[C@@]3(O)C(=O)C[C@@H](C)O[C@H]3O[C@@H]2[C@H]1O,inactive,inactive,inactive,inactive,–,inactive,inactive,inactive,inactive,inactive,inactive,inactive,–,inactive,inactive,inactive,inactive,inactive,inactive,inactive
O=C1CC[C@H](C(=O)N2CCCCC2)N1,inactive,inactive,inactive,inactive,inactive,inactive,–,–,–,inactive,inactive,inactive,–,inactive,–,–,–,–,–,–
CCCCCCCC[Si](OCC)(OCC)OCC,inactive,inactive,inactive,inactive,inactive,–,inactive,inactive,–,–,–,–,inactive,inactive,54.9 µM (active),–,–,–,–,–
FC(F)(F)c1ccc(Cl)cc1Cl,inactive,inactive,inactive,inactive,inactive,inactive,inactive,inactive,–,–,–,–,inactive,inactive,inactive,–,–,–,–,–
Cc1ccccc1C,inactive,inactive,inactive,inactive,inactive,inactive,–,–,inactive,inactive,inactive,inactive,inactive,inactive,inactive,–,–,–,–,–
Cc1ccc2c(c1)c1c3n2CCNC3CCC1 (stereo unspecified),inactive,11.9 µM (active),11.9 µM (active),16.8 µM (active),inactive,inactive,23.7 µM (active),–,–,–,–,–,inactive,inactive,inactive,–,–,–,–,–
C/C=C(\C)C(=O)OCC/C=C\CC,inactive,inactive,inactive,inactive,inactive,inactive,–,inactive,–,–,–,–,inactive,–,inactive,–,–,–,–,–
C[Si]1(C)N[Si](C)(C)N[Si](C)(C)N1,inactive,inactive,–,inactive,inactive,inactive,inactive,inactive,inactive,inactive,inactive,–,inactive,inactive,inactive,inactive,–,–,–,–
